Measurements as given in PubChem BioAssay (NCI).
Compounds without any hit were thinned out: in the full panel of roughly 83,000, 20% have a hit.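 Cells were grown in 96-well plates and exposed to the test compound at a single concentration for 48 hours; results are reported as percent growth, with values below 10 considered active.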 Activity calls are given as the source filed them.

Tested on: CCRF-CEM leukemia
Assay: NCI-60 one-dose screen, 48 h (100 = growth as untreated, 0 = no growth, -100 = all killed)
Settings: 10 µM unless noted
Experimental: Growth inhibition of the CCRF-CEM human tumor cell line is measured as a screen for anti-cancer activity. Cells are grown in 96 well plates and exposed to the test compound for 48 hours. Compounds are tested at a single concentration, which is 10^-5 M for most compounds. The reported endpoint is percent growth (GI% or GIPRCNT), where numbers from 0 - 100% represent growth inhibition, and numbers from -100% - 0 represent cell death. For example, a value of 40 represents 60% growth inhibition. A value of 0 means no net growth occurred over the course of the experiment. A value of -40 indicates 40% of cells at the beginning of the experiment died by the end of the experiment. A value of -100 means all cells are dead at the end of the experiment.
NCI-60 Human Tumor Cell Lines Screen was performed using the standard one-dose NCI protocol, which is described in more detail at https://dtp.cancer.gov/discovery_development/nci-60/default.htm.
Compounds with GIPRCNT values below 10 were considered active. Activity score was based on GIPRCNT using the following formula: […]
Score is 0 for GIPRCNT values of 100 or above, 50 for GIPRCNT values of 0, and 100 for GIPRCNT values of -100.

Q: For `S=C(Cc1ccc2c(c1)CCCC2)N1CCOCC1`, which growth is on record?
A: The growth was 119% (inactive).

Q: How did the growth turn out when `COc1ccc2nc(NNC(=O)c3cnccn3)c3cccn3c2c1` was run?
A: The growth was 1.48% (active).

Q: For `COc1cc(CCC[P+](c2ccccc2)(c2ccccc2)c2ccccc2)cc2c1OCO2`, which growth is on record?
A: The growth was 41.3% (inactive).

Q: `O=C(N=c1oc2ccccc2cc1-c1cc2ccccc2[nH]1)c1ccc(Cl)cc1` was tested. Which growth did it give?
A: Its growth is 24.7% (inactive).

Q: Which growth does the source give for `Fc1cnc(NC2CC2)nc1-c1cnc2ccc(N3CCOCC3)cn12` here?
A: The growth was 6.3% (active).

Q: How did the growth turn out when `O=C1N=c2cc3c(cc2=C/C1=C/c1sc(=S)n(CCc2ccc(O)cc2)c1O)OCCO3` was run?
A: Its growth is 40.9% (inactive).

Q: For `COc1ccc(-c2nc(SCC(=O)Nc3nc(-c4ccccc4)cs3)[nH]c(=O)c2C#N)cc1`, which growth is on record?
A: The growth was 97.2% (inactive).

Q: Which growth does the source give for `O=c1[nH]nc(-c2ccccc2)c2c(-c3ccccc3)onc12` here?
A: The growth was 21.3% (inactive).

Q: With `O=C(NCCNc1cc(-c2cn(-c3ccccc3)nc2-c2cccc(O)c2)ccn1)Nc1ccccc1` as the compound, how does the growth read?
A: Its growth is 79.3% (inactive).

Q: `Cc1ccc(C(=O)CSc2nc(-c3ccc(Br)cc3)c(C#N)c(=O)[nH]2)cc1` was tested. Which growth did it give?
A: Its growth is 105% (inactive).

Q: `CCN1C(=O)N(CC)C2Nn3c(s/c(=C4\C(=O)N(C)c5ccccc54)c3=O)=NC21` (stereo not given) was tested. Which growth did it give?
A: Its growth is 35.8% (inactive).

Q: With `CCN(CC)c1ccc(C(=O)c2ccc(N(CC)CC)cc2)cc1` as the compound, how does the growth read?
A: The growth was 19.8% (inactive).

Q: `CCN(CC)Cc1cccc(C(=O)OC)c1` was tested. Which growth did it give?
A: The growth was 76.3% (inactive).

Q: For `COc1ccc(N=C(c2ccccc2)C2C(=O)c3ccccc3C2=O)cc1`, which growth is on record?
A: The growth was 46.1% (inactive).

Q: How did the growth turn out when `COC(=O)[C@]12CC[C@@H](C)[C@H](C)[C@@H]1C1=CC[C@@H]3[C@@]4(C)C(C=O)=C[C@@](C)(COC(=O)c5ccco5)C4=CC[C@@]3(C)[C@]1(C)CC2` was run?
A: The growth was 4.27% (active).

Q: With `Clc1cc(Cl)cc(Nc2ccc3cc(OCCCN4CCOCC4)ccc3n2)c1` as the compound, how does the growth read?
A: Its growth is 12.9% (inactive).

Q: How did the growth turn out when `COc1cc2nc(Cl)nc(Nc3ccc(S(=O)(=O)Nc4nccs4)cc3)c2cc1OC` was run?
A: Its growth is 117% (inactive).

Q: `COc1cccc(-c2nn(-c3ccccc3)cc2-c2ccnc(NCCCNC(=O)c3cccc(C(F)(F)F)c3)c2)c1` was tested. Which growth did it give?
A: Its growth is 21.5% (inactive).

Q: For `O=c1ssc(Cl)c1-c1ccccc1`, which growth is on record?
A: The growth was 98.1% (inactive).

Q: With `CCCCn1c(=O)c2c(nc3n2CCCN3CCc2ccc(OCC(=O)NCCN(CC)CC)cc2)n(CCCC)c1=O` as the compound, how does the growth read?
A: The growth was 24.6% (inactive).

Q: For `Cc1ccc(NS(=O)(=O)c2ccc3c(c2)C2OCCC2C(c2ccc(C(=O)C(C)C)cc2)N3)cc1C` (stereo not given), which growth is on record?
A: Its growth is 60.3% (inactive).

Q: `CCCCCCCOc1c(OC)cc(C2CC(=O)Nc3c2c(C)nn3-c2nc3ccccc3[nH]2)cc1OC` (stereo not given) was tested. Which growth did it give?
A: The growth was 24.5% (inactive).

Q: How did the growth turn out when `Cc1cc(NCc2cc(Nc3ccnc4cc(Cl)ccc34)ccc2F)nc(N2CCOCC2)n1` was run?
A: The growth was 1.04% (active).

Q: `O=C(Nc1ccc(-n2cc(-c3ccncc3)c(-c3ccc(Cl)c(O)c3)n2)cc1)N1CCOCC1` was tested. Which growth did it give?
A: Its growth is 112% (inactive).

Q: Which growth does the source give for `CCN1C(=O)N(CC)C2Nn3c(s/c(=C\c4cccc([N+](=O)[O-])c4)c3=O)=NC21` (stereo not given) here?
A: The growth was 46% (inactive).

Q: With `Cc1cc(NCc2cc(Nc3ccnc4cc(Cl)ccc34)ccc2F)nc(Cl)n1` as the compound, how does the growth read?
A: Its growth is 42.8% (inactive).

Q: For `COc1ccc(/C=N\NC(=O)c2cc(-c3ccc(Br)cc3)n(-c3ccc(S(N)(=O)=O)cc3)n2)cc1`, which growth is on record?
A: The growth was 55.6% (inactive).

Q: `CCc1c2c(nc3ccc(OC(=O)OCc4ccc(B5OC(C)(C)C(C)(C)O5)cc4)cc13)-c1cc3c(c(=O)n1C2)COC(=O)[C@]3(O)CC` was tested. Which growth did it give?
A: The growth was 17.9% (inactive).

Q: `COc1ccc2cc(-c3cc(OC)c(OC)c(OC)c3)c(=O)oc2c1` was tested. Which growth did it give?
A: Its growth is 74.6% (inactive).

Q: `Cc1ccc(C2SCC(=O)N2Cc2ccccc2)cc1` (stereo not given) was tested. Which growth did it give?
A: Its growth is 79.2% (inactive).

Q: How did the growth turn out when `Cc1ccc(/C=C/c2c(C(=O)/C=C/c3ccc(C(F)(F)F)cc3)c(C)nc3ccccc23)cc1` was run?
A: Its growth is 9.01% (active).

Q: `CCCCCCN(CCCCCC)c1ccc(/C=C2/SC(=O)N(c3nc(N4CCCC4)nc(N4CCCC4)n3)C2=O)c(C)c1` was tested. Which growth did it give?
A: Its growth is 54.1% (inactive).

Q: For `COc1cc(N2C(=O)c3nccnc3C2=O)cc(OC)c1OC`, which growth is on record?
A: Its growth is 100% (inactive).

Q: Which growth does the source give for `Cn1c(=O)c2c(nc(Cl)n2CCl)n(C)c1=O` here?
A: The growth was 84.9% (inactive).

Q: How did the growth turn out when `Cc1c(Cl)cc(-n2c(=O)c3ccccc3c3ccccc3c2=O)cc1Cl` was run?
A: Its growth is 97.9% (inactive).

Q: How did the growth turn out when `CNC(=O)c1cc(Oc2cccc3nc(Nc4ccc(F)c(Cl)c4)ccc23)ccn1` was run?
A: The growth was 60.3% (inactive).

Q: Which growth does the source give for `Cc1ccccc1NC(=O)N/C(N)=N/c1nc(-c2cccc([N+](=O)[O-])c2)cs1` here?
A: Its growth is 35.9% (inactive).

Q: `COc1nc(N(C)O)nc(N(C)O)n1` was tested. Which growth did it give?
A: Its growth is 14.4% (inactive).

Q: With `O=c1ccn2nc3ccccc3c2[nH]1` as the compound, how does the growth read?
A: The growth was 118% (inactive).

Q: `COc1ccc(OC)c2c1[nH]c(=O)c1c3ncccc3cn21` was tested. Which growth did it give?
A: The growth was 36.5% (inactive).
